# Values without a mark were called inactive.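 The calls were made as follows: active = signal falls with dose and the fitted half-maximal concentration is at most twice the highest valid tested dose; inconclusive = flat fit with a moderate signal drop, or unreliable fit; inactive = opposite effect, flat near zero, or potency past limit.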
# Molecular target: PglD acetyltransferase (Campylobacter jejuni) (UniProt O86157)
# Assay: PglD acetyltransferase inhibitors, dose response, biochemical, DTNB absorbance, Campylobacter jejuni, cherry-picked samples (AID 624110)
# Conditions: purified C. jejuni PglD, DTNB absorbance 412 nm; series mostly up to 19.5 µM; normalized activity % vs neutral control (lower = more inhibition): at the top concentration
# Sequence of PglD acetyltransferase (Campylobacter jejuni) (O86157 1-203): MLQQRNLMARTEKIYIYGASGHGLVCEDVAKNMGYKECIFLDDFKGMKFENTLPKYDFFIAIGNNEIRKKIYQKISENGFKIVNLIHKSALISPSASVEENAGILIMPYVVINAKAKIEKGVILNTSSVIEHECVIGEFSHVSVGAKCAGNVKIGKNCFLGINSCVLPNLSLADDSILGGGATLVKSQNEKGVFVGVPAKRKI
row,Structure (SMILES),normalized activity % vs neutral control (lower = more inhibition)
1,CC=Cc1ccc2n(c1=O)C[C@@H]1[C@@H](CO)[C@H](C(=O)NCCOC)[C@H]2N1Cc1nccs1 (mixture of isomers),-3.74%
2,Cc1noc(C)c1NC(=O)Nc1cccc2c1O[C@H](CN(C)C(=O)Nc1cccc3ccccc13)[C@@H](C)CN([C@H](C)CO)C2=O,7.55%
3,C[C@H]1CN([C@@H](C)CO)C(=O)c2cccc(NC(=O)Nc3ccccc3)c2O[C@H]1CN(C)C,1.83% [at 21 µM]
4,CC(C)NC(=O)N(C)C[C@@H]1Oc2ccc(NC(=O)Cc3cn(C)c4ccccc34)cc2C(=O)N([C@H](C)CO)C[C@H]1C,-2.89%
5,O=C(N[C@H]1C=C[C@@H](CC(=O)N2CCCCC2)O[C@H]1CO)c1ccc2c(c1)OCO2,5.79%
6,CO[C@@H]1CN(C)C(=O)c2ccc(NS(C)(=O)=O)cc2OC[C@@H](C)N(C(=O)C2CCOCC2)C[C@H]1C,-0.403%
7,O=C(C[C@@H]1CC[C@@H]2[C@H](COC[C@@H](O)CN2Cc2ccc(F)cc2)O1)N1CCc2ccccc2C1,3.26%
8,O=C(C[C@@H]1C[C@@H]2c3cc(NC(=O)NC4CCCCC4)ccc3O[C@@H]2[C@@H](CO)O1)NCc1cccnc1,6.3%
9,C/C=C/c1cnc2c(c1)C(=O)N([C@@H](C)CO)C[C@H](C)[C@@H](CN(C)C(=O)c1cccnc1)O2,8.94%
10,COCC#Cc1cnc2c(c1)C(=O)N([C@@H](C)CO)C[C@H](C)[C@@H](CN(C)C(=O)C1CCC1)O2,6.81% [at 21 µM]
11,CCC(=O)Nc1ccc2c(c1)OC[C@@H](C)N(Cc1ccccn1)C[C@@H](C)[C@H](OC)CN(C)C2=O,0.696%
12,O=C(C[C@@H]1CC[C@H]2[C@@H](COC[C@H](O)CN2C(=O)Nc2cccc(F)c2)O1)NCc1ccccc1F,4.47%
13,CO[C@H]1CN(C)C(=O)c2cc(NC(C)=O)ccc2OC[C@@H](C)NC[C@@H]1C,6.89%
14,CC(=O)N[C@H]1CC[C@H](CC(=O)NCc2ccc(Cl)cc2)O[C@H]1CO,-3.66%
15,C[C@@H]1CN([C@@H](C)CO)C(=O)c2cc(NC(=O)Nc3ccc(F)cc3)ccc2O[C@@H]1CN(C)CC1CCCCC1,6.19% [at 21 µM]
16,COc1ccc(C#Cc2cnc3c(c2)C(=O)N([C@@H](C)CO)C[C@H](C)[C@H](CN(C)CC2CCCC2)O3)cc1,1.65%
